Data from PubChem BioAssay AID1159580 (chemical genetic matrix, 2015).
Where “and” joins values, the source holds several entries; their conditions need not be identical. Identical values can stand only once. Out of some 5,500 compounds screened, about 2,000 (36%) were called active. Not shown: some 18% with an inconclusive outcome. No stated cut-off is given here; in the data, active means normalized growth mostly below about 0.91 (no sharp cut-off); inconclusive means no clear call, values can overlap the other calls; inactive means mostly above about 0.92. This is one part of the list.

Assay: chemical genetic growth profiling, strain panel (AID 1159580);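 further: tested at 20 µM; growth read once vehicle control cultures reached saturation at 30 °C; 1 = growth at the plate median or of vehicle wells; lower values mean less growth of the strain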
Details: S. cerevisiae deletion strains, growth OD

Measured: normalized growth

COc1ccc([C@@H](C)C(=O)c2ccc(O)cc2O)cc1
inactive: locus YAL021C, strain ccr4, hits give low values 0.987 | locus YAL026C, strain drs2, hits give low values 0.969 | locus YAL030W, strain snc1, hits give low values 0.983 | locus YBL061C, strain skt5, hits give low values 0.976 | locus YBR009C, strain hhf1, hits give low values 0.962 | locus YBR021W, strain FUR4, hits give low values 0.996 | locus YBR023C, strain chs3, hits give low values 0.974 | locus YBR171W, strain sec66, hits give low values 0.95 | locus YBR229C, strain ROT2, hits give low values 0.982 | locus YBR231C, strain swc5, hits give low values 0.983 | locus YBR279W, strain paf1, hits give low values 0.978 | locus YCL011C, strain gbp2, hits give low values 0.987 | locus YCL016C, strain dcc1, hits give low values 0.985 | locus YCL029C, strain bik1, hits give low values 0.96 | locus YCL061C, strain MRC1, hits give low values 0.994 | locus YCL069W, strain vba3, hits give low values 0.955 | locus YCR088W, strain abp1, hits give low values 0.967 | locus YDL005C, strain med2, hits give low values 0.969 | locus YDL035C, strain GPR1, hits give low values 0.98 | locus YDL040C, strain nat1, hits give low values 0.97 | locus YDL074C, strain BRE1, hits give low values 0.927 | locus YDL101C, strain DUN1, hits give low values 0.955 | locus YDL185W, strain tfp1, hits give low values 0.959 | locus YDL192W, strain arf1, hits give low values 0.931 | locus YDR001C, strain nth1, hits give low values 0.979 | locus YDR069C, strain doa4, hits give low values 0.965 | locus YDR101C, strain arx1, hits give low values 0.961 | locus YDR159W, strain sac3, hits give low values 0.969 | locus YDR162C, strain NBP2, hits give low values 0.937 | locus YDR195W, strain ref2 1.11 | locus YDR297W, strain sur2, hits give low values 0.994 | locus YDR318W, strain mcm21, hits give low values 0.93 | locus YDR334W, strain swr1, hits give low values 0.957 | locus YDR335W, strain msn5, hits give low values 0.968 | locus YDR388W, hits give low values 0.969 | locus YDR392W, strain spt3, hits give low values 0.749 | locus YDR502C, strain sam2, hits give low values 0.931 | locus YEL003W, strain gim4, hits give low values 0.962 | locus YEL037C, strain rad23, hits give low values 0.966 | locus YEL061C, strain CIN8 (second series), hits give low values 0.957 | locus YER015W, strain faa2, hits give low values 0.986 | locus YER016W, strain bim1, hits give low values 0.973 | locus YER110C, hits give low values 0.969 | locus YER111C, strain swi4, hits give low values 0.965 | locus YER155C, strain BEM2 (second series), hits give low values 0.952 | locus YER155C, strain BEM2, hits give low values 0.971 | locus YER167W, strain BCK2, hits give low values 0.973 | locus YFR010W, strain ubp6, hits give low values 0.979 | locus YGL078C, strain dbp3, hits give low values 0.981 | locus YGL167C, strain pmr1, hits give low values 0.96 | locus YGL173C, strain kem1, hits give low values 0.959 | locus YGL227W, strain vid30, hits give low values 0.983 | locus YGL240W, strain doc1, hits give low values 0.991 | locus YGL248W, strain PDE1, hits give low values 0.939 | locus YGL253W, strain hxk2, hits give low values 0.976 | locus YGR135W, strain pre9, hits give low values 0.948 | locus YGR252W, strain gcn5, hits give low values 0.92 | locus YHR013C, strain ard1, hits give low values 0.944 | locus YHR027C, strain rpn1, hits give low values 0.964 | locus YHR030C, strain SLT2, hits give low values 0.991 and 0.996 | locus YHR079C, strain IRE1 (second series), hits give low values 0.971 | locus YHR079C, strain IRE1, hits give low values 0.978 | locus YHR094C, strain hxt1, hits give low values 0.977 | locus YHR129C, strain ARP1, hits give low values 0.959 | locus YHR142W, strain chs7, hits give low values 0.929 | locus YHR200W, strain rpn10, hits give low values 0.982 | locus YIL066C, strain RNR3, hits give low values 0.961 | locus YIL073C, strain SPO22, hits give low values 0.955 | locus YIL125W, strain kgd1, hits give low values 0.98 | locus YIR030C, strain dcg1, hits give low values 0.973 | locus YJL092W, strain hpr5, hits give low values 0.978 | locus YJL095W, strain BCK1 (second series), hits give low values 0.987 | locus YJL095W, strain BCK1, hits give low values 0.864 and 0.977 | locus YJL115W, strain asf1, hits give low values 0.98 | locus YJL129C, strain trk1, hits give low values 0.878 | locus YJL134W, strain LCB3, hits give low values 0.989 | locus YJL154C, strain vps35, hits give low values 0.955 | locus YJL164C, strain tpk1, hits give low values 0.965 | locus YJL166W, strain qcr8, hits give low values 0.965 | locus YJL168C, strain set2, hits give low values 0.97 | locus YJL187C, strain SWE1 (second series), hits give low values 0.953 | locus YJL187C, strain SWE1, hits give low values 0.97 | locus YJR043C, strain POL32, hits give low values 1.03 | locus YJR066W, strain TOR1, hits give low values 0.873 | locus YKL009W, strain mrt4, hits give low values 0.963 | locus YKL068W, hits give low values 0.974 | locus YKL085W, strain MDH1 (second series), hits give low values 0.97 | locus YKL085W, strain MDH1, hits give low values 0.97 | locus YKL160W, strain elf1, hits give low values 0.975 | locus YKR026C, strain gcn3, hits give low values 0.97 | locus YKR091W, strain srl3, hits give low values 0.981 | locus YLL001W, strain dnm1, hits give low values 0.966 | locus YLL026W, hits give low values 0.988 | locus YLL041C, strain sdh2, hits give low values 0.953 | locus YLR027C, strain aat2, hits give low values 0.991 | locus YLR058C, strain SHM2, hits give low values 0.977 | locus YLR102C, strain apc9, hits give low values 0.969 | locus YLR113W, strain HOG1, hits give low values 1.01 | locus YLR221C, strain rsa3, hits give low values 0.971 | locus YLR258W, strain gsy2, hits give low values 0.954 | locus YLR262C, strain YPT6, hits give low values 0.738 | locus YLR268W, strain sec22, hits give low values 0.968 | locus YLR320W, strain mms22, hits give low values 0.895 | locus YLR342W, strain FKS1, hits give low values 0.96 | locus YLR357W, strain rsc2, hits give low values 1.03 | locus YLR370C, strain arc18, hits give low values 0.974 | locus YLR371W, strain rom2, hits give low values 0.921 | locus YLR384C, strain iki3, hits give low values 0.982 | locus YML016C, strain PPZ1, hits give low values 0.981 | locus YML032C, strain rad52, hits give low values 0.919 | locus YML120C, strain ndi1, hits give low values 0.976 | locus YML124C, strain tub3, hits give low values 0.968 | locus YMR058W, strain fet3, hits give low values 0.979 | locus YMR078C, strain ctf18, hits give low values 0.955 | locus YMR125W, strain sto1, hits give low values 0.961 | locus YMR129W, hits give low values 0.983 | locus YMR205C, strain PFK2, hits give low values 0.914 | locus YMR223W, strain ubp8, hits give low values 0.944 | locus YMR231W, strain pep5, hits give low values 0.972 | locus YMR307W, strain GAS1, hits give low values 0.692 | locus YNL067W, strain RPL9B, hits give low values 0.967 | locus YNL071W, strain lat1, hits give low values 0.948 | locus YNL153C, strain GIM3, hits give low values 0.953 | locus YNL183C, strain NPR1, hits give low values 0.915 | locus YNL209W, strain ssb2, hits give low values 0.975 | locus YNL233W, strain BNI4, hits give low values 0.934 | locus YNL248C, strain rpa49, hits give low values 0.976 | locus YNL250W, strain rad50, hits give low values 1.01 | locus YNL271C, strain bni1, hits give low values 0.975 | locus YNL298W, strain CLA4, hits give low values 0.945 | locus YNL322C, strain KRE1 (second series), hits give low values 0.986 | locus YNR049C, strain mso1, hits give low values 0.963 | locus YNR052C, strain pop2, hits give low values 0.943 | locus YOL012C, strain htz1 1.31 | locus YOR001W, strain rrp6, hits give low values 0.953 | locus YOR061W, strain CKA2, hits give low values 0.999 | locus YOR069W, strain VPS5, hits give low values 0.974 | locus YOR070C, strain gyp1, hits give low values 0.987 | locus YOR080W, strain dia2, hits give low values 0.975 | locus YOR083W, strain WHI5, hits give low values 0.973 | locus YOR106W, strain vam3, hits give low values 0.97 | locus YOR136W, strain idh2, hits give low values 0.967 | locus YOR144C, strain elg1, hits give low values 0.961 | locus YOR231W, strain MKK1, hits give low values 0.953 | locus YOR265W, strain rbl2, hits give low values 0.969 | locus YOR290C, strain snf2, hits give low values 0.982 | locus YOR316C, strain cot1, hits give low values 0.979 | locus YPL051W, strain arl3, hits give low values 0.975 | locus YPL078C, strain atp4, hits give low values 0.958 | locus YPL106C, strain sse1, hits give low values 1.02 | locus YPL240C, strain hsp82, hits give low values 0.965 | locus YPL241C, strain CIN2, hits give low values 0.971 | locus YPL256C, strain CLN2, hits give low values 0.969 | locus YPR119W, strain clb2, hits give low values 0.966 | locus YPR141C, strain kar3, hits give low values 0.98 | locus YPR167C, strain met16, hits give low values 0.965 | strain wtn01, hits give low values 0.94
active: locus YDR137W, strain rgp1, hits give low values 0.797 | locus YGL086W, strain mad1, hits give low values 0.921 | locus YKR001C, strain vps1, hits give low values 0.798 | locus YLR039C, strain RIC1, hits give low values 1.57 [resistant] | locus YLR262C, strain YPT6 (second series), hits give low values 0.788 | locus YLR330W, strain CHS5, hits give low values 0.888 | locus YLR418C, strain cdc73, hits give low values 0.796 | locus YNL307C, strain MCK1, hits give low values 0.761 | locus YOL147C, strain pex11, hits give low values 0.931 | locus YOR184W, strain ser1, hits give low values 0.866 | locus YOR270C, strain vph1, hits give low values 0.737 | locus YPR163C, strain tif3, hits give low values 0.86
